Our source for the growth values is PubChem BioAssay (NCI).

Compounds without any hit were thinned out: in the full panel of roughly 83,000, 20% have a hit.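 In brief: 96-well plates, 48 h treatment, single concentration, percent growth endpoint.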 Values without a mark were called inactive. Calls of active or inactive are those of the source. Rule for the calls: active = growth percent below 10; inactive = the rest.

Common to all, as to test: NCI-60 one-dose screen, 48 h (100 = growth as untreated, 0 = no growth, -100 = all killed)
Conditions in all cases: 10 µM unless noted

Assay [1] relates to EKVX NSCLC.
For assay [2], the system named is SN12C renal.
Assay [3] has as its system UO-31 renal.
Assay [4] relates to TK-10 renal.
Assay [5] has as its system ACHN renal.
In assay [6] the test system is CAKI-1 renal.
The subject of assay [7] is A498 renal.
Assay [8] has as its system CCRF-CEM leukemia.
Assay [9] concerns MOLT-4 leukemia.
Assay [10] deals with SR leukemia.

`NCCCc1nnc(CCC(=O)c2nc3ccccc3[nH]2)o1`: the growth in assay [1] is 117%; in assay [2], 92.3%; in assay [3], 91.8%; in [4], 102%; in assay [5], 97.1%; in [6], 103%. For the same molecule, the growth in assay [7] is 97.4%; in assay [8], 90.9%; in [9], 98.2%; in assay [10], 84.5%.

In the case of `CCCc1cc(=O)n2c(C(=O)Nc3ccccc3OC)c(C(=O)Nc3ccc(F)cc3)sc2n1`, the growth is 52.8% [30 µM] in assay [1]; 58.1% [30 µM] in assay [2]; 19.7% [30 µM] in [3]; 37.7% [30 µM] in [4]; 20.3% [30 µM] in [5]; 5.5% [30 µM] (active) in assay [6]. The growth in [7] is 90% [30 µM]; in [8], 58.4% [30 µM]; in assay [9], 65.8% [30 µM]; in [10], 9.34% [30 µM] (active).

On to `CCOC(=O)C1=C(C)N2C(=NC3=C(CCC/C3=C\c3ccc(Cl)cc3)C2c2ccc(Cl)cc2)S1` (stereo not given), for which the growth in assay [1] is 64.6%; in assay [2] it was 58.1%; in assay [3], 53.9%; in [4], 58.2%; in assay [5], 16.6%; in [6] it was 62.3%. In addition, the growth in assay [7] is 3.17% (active); in assay [8] it was -17% (active); in assay [9], -3.87% (active); in assay [10] it was -8.47% (active).

Consider `COc1cc(C2CC(=O)Nc3c2cc(Br)c2ccccc32)cc(Br)c1OC` (stereo not given), for which the growth in [1] is 41.7%; in [2] it was 54.5%; in assay [3], 0.792% (active); in [4], -7.53% (active); in assay [5] it was 5.63% (active); in [6] it was 3.19% (active). Moreover, the growth is -2.63% (active) in assay [7], 11.1% in [8], 30.9% in assay [9] and -53.1% (active) in assay [10].

In the case of `COc1ccc(/C=N\Nc2ccc([N+](=O)[O-])cn2)cc1OC`, the growth in assay [1] is 63.6%; in assay [2], 26.2%; in assay [3] it was -11.9% (active); in assay [4], -63.4% (active); in assay [5], -3.48% (active); in [6] it was 43.1%. For the same molecule, the growth in assay [7] was -26.2% (active); in [8], 124%; in assay [9] it was 101%; in [10], 52.9%.

As for `COc1ccc2[nH]cc(/C=C3/C(=O)Nc4ccc(F)cc43)c2c1`, the growth is 77.2% in [1]; 78.2% in [2]; 73.1% in assay [3]; 104% in assay [4]; 68.4% in assay [5]; 62.4% in assay [6]. Also, the growth is 76% in [7], 63.2% in assay [8], 61.6% in [9] and 83.2% in [10].

`Nc1ccc2c3c(cccc13)-c1ccccc1-2`: the growth is 87.4% in [1]; 55.8% in assay [2]; 32.3% in [3]; 116% in assay [4]; 95.2% in [5]; 69.4% in [6]. In addition, the growth in assay [7] is 85.9%; in [8] it was 25.1%; in assay [9], 32.4%; in assay [10], 93.1%.

For the molecule `CNc1ccc(CSc2ccc(Cl)cc2)cc1`, the growth is 104% in [1]; 92.2% in assay [2]; 58.3% in assay [3]; 126% in assay [4]; 106% in assay [5]; -3.51% (active) in assay [6]. Also, the growth was 87% in [7], 33.3% in assay [8], 61.5% in assay [9] and 55.8% in assay [10].

With `O=C1OC(c2ccc(-c3ccccc3)cc2)=C/C1=C/c1cccs1`, the growth in assay [1] is 78.8%; in assay [2] it was 80.9%; in [3], 82.9%; in assay [4] it was 86.8%; in [5] it was 85.7%; in assay [6] it was 81.7%. In addition, the growth in assay [7] is 97.1%; in [8], -27.1% (active); in assay [9] it was 87.3%; in assay [10] it was 91.5%.

As for `COC(=O)CCC1=C(C)C(C)=N/C1=C\c1[nH]c(-c2ccc[nH]2)cc1OC`, the growth in assay [1] is 29.9%; in assay [2], 13.9%; in assay [3], -67% (active); in [4], 16%; in assay [5] it was -7.31% (active); in assay [6] it was 11.6%. For the same molecule, the growth in [7] is 4.29% (active); in assay [8], -22.7% (active); in assay [9], -29.7% (active); in [10] it was -31.4% (active).

As to `Cc1cc(C)c2c(c1)N1OC(C2)C[C@H]1/C=C/c1ccccc1` (stereo not given in full), the growth in assay [1] was 90%; in [2], 92.2%; in assay [3] it was 79.1%; in assay [4], 108%; in [5], 112%; in assay [6], 85.6%. For the same molecule, the growth in assay [7] was 99.9%; in assay [8] it was 92.9%; in assay [9], 77.7%; in assay [10], 83.2%.

In the case of `COC(=O)CCC1=C(CC(=O)OC)C(C)=N/C1=C\c1[nH]c(-c2ccc[nH]2)cc1OC`, the growth in assay [1] is 61.5%; in assay [2], 38.7%; in assay [3] it was -25.3% (active); in assay [4], 28.3%; in assay [5] it was 15.5%; in assay [6], 24.7%. For the same molecule, the growth was 72.1% in assay [7], 2.36% (active) in [8], -6.53% (active) in assay [9] and -24.6% (active) in [10].

`CCC(c1ccccc1)c1noc(CCN(CC)CC)n1` (stereo not given): the growth was 105% in assay [1]; 100% in [2]; 85.5% in assay [3]; 96.7% in assay [4]; 101% in [5]; 94.1% in assay [6]. Further, the growth in assay [7] is 101%; in assay [8], 48.2%; in [9], 83%; in [10], 69.2%.

Regarding `C[n+]1c2ccccc2c(NC2CCNCC2)c2[nH]c3ccccc3c21`, the growth in assay [1] is 10.3%; in assay [2], -17.5% (active); in assay [3], 67.3%; in assay [4], 29.5%; in assay [5], 71.1%; in assay [6], 88.8%. For the same molecule, the growth in [7] is 51.7%; in assay [8] it was -10.9% (active); in assay [9], -12.8% (active); in assay [10] it was -24.4% (active).

`CCOC(=O)C(C(C)=O)c1nc2sc3cc(Cl)ccc3n2c(=N)c1C#N` (stereo not given): the growth in assay [1] was 73.6%; in assay [2], 85.9%; in assay [3], 76.1%; in [4] it was 157%; in [5] it was 109%; in assay [6], 91.6%. For the same molecule, the growth was 101% in assay [7], 163% in assay [8], 44.9% in assay [9] and 60.3% in [10].

With `CN(C)c1nc(-c2ccco2)n2nc(-c3ccco3)cc2n1`, the growth was 77% in [1]; 93.4% in [2]; 40.5% in assay [3]; 90.3% in assay [4]; 96.5% in assay [5]; 90.7% in assay [6]. The growth in assay [7] was 79.9%; in assay [8], 93%; in [9], 97.3%; in assay [10], 73.8%.

In the case of `CCCCn1c(Cc2ccc(Cl)cc2)nc2cc(OC)c(OC)cc2c1=O`, the growth in assay [1] is 59.1%; in [2], 83.6%; in [3] it was 54.4%; in [4] it was 102%; in assay [5] it was 75.8%; in assay [6], 72.5%. Moreover, the growth was 101% in [7], -68.8% (active) in assay [8], -48.7% (active) in [9] and 59.4% in assay [10].

Turning to `Cc1cc2c(cc1[N+](=O)[O-])NC(CNC(C)C)CC2` (stereo not given), the growth was 95.2% in assay [1]; 105% in [2]; 90.7% in assay [3]; 97.1% in [4]; 99.7% in assay [5]; 99.7% in assay [6]. Also, the growth in assay [7] was 102%; in assay [8], 130%; in assay [9], 69.6%; in [10], 119%.

As to `COc1cc(-c2cc(C(=O)Nc3nc4ccccc4s3)nc3cc(-c4ccccc4)nn23)cc(OC)c1OC`, the growth in [1] is 107%; in [2], 99.5%; in assay [3], 87.9%; in [4] it was 106%; in [5], 101%; in assay [6], 84.6%. Moreover, the growth was 127% in [7], 72.3% in assay [8], 76% in [9] and 67% in [10].

On to `O=C(C(=O)N1CCOCC1)c1ccc(OC2OC(CO)C(O)C(O)C2O)cc1` (stereo not given), for which the growth was 104% in [1]; 106% in assay [2]; 102% in assay [3]; 101% in [4]; 97.9% in assay [5]; 98.5% in [6]. The growth in [7] was 104%; in [8], 107%; in assay [9], 90.3%; in assay [10], 102%.

For the molecule `COc1cc2c(c(OC)c1OC)CCc1cnoc1-2`, the growth is 112% in assay [1]; 106% in [2]; 94.5% in [3]; 111% in [4]; 95.1% in [5]; 105% in [6]. The growth in assay [7] is 100%; in [8] it was 111%; in [9], 127%; in assay [10], 166%.

`Oc1[nH]c2ccc(Cl)cc2c1/C=c1/ccc2c(c1)N=C(c1ccc(C(F)(F)F)cc1)N=2`: the growth in [1] is 87.4%; in assay [2], 88.3%; in assay [3] it was 62.2%; in assay [4], 88.4%; in assay [5], 57%; in assay [6] it was 54.3%. For the same molecule, the growth is 95.4% in assay [7], 15.5% in [8], 21.3% in assay [9] and 25.9% in assay [10].

Turning to `CCCCC1Nc2nc(SC)n(C)c(=O)c2CN(Cc2ccccc2)C1=O` (stereo not given), the growth is 82.8% in [1]; 93.4% in assay [2]; 72.2% in assay [3]; 78.3% in [4]; 90.2% in assay [5]; 69.3% in assay [6]. For the same molecule, the growth in [7] was 117%; in [8] it was 87%; in assay [9], 120%; in assay [10], 285%.

As to `O=C(CCc1nnc(Cn2ccnc2)o1)c1nc2ccccc2[nH]1`, the growth in assay [1] was 99.2%; in assay [2] it was 98.5%; in [3] it was 92%; in assay [4] it was 110%; in [5] it was 107%; in [6], 110%. The growth in assay [7] is 101%; in assay [8] it was 101%; in assay [9], 92.8%; in assay [10], 87.7%.

Regarding `CC(=O)Nc1ccc2c(c1)Cc1c(F)c(F)c(F)c(F)c1-2`, the growth in assay [1] is 70.3%; in assay [2], 90.2%; in assay [3], 58.1%; in assay [4], 84.7%; in assay [5] it was 87.5%; in assay [6], 86.6%. In addition, the growth in assay [7] was 69.1%; in assay [8] it was 58.9%; in assay [9], 99.4%; in assay [10] it was 52%.

On to `c1cnc2ccc3ncccc3c2c1`, for which the growth in [1] is 101%; in [2] it was 101%; in assay [3], 76.8%; in assay [4] it was 127%; in assay [5] it was 82.1%; in [6], 90.3%. The growth in assay [7] is 96.5%; in assay [8], 98.9%; in [9] it was 106%; in [10], 82%.

For the molecule `CCOc1cccc(C2CC(=O)Nc3cc4c(cc32)OCO4)c1` (stereo not given), the growth in [1] is 83.8%; in assay [2], 104%; in assay [3], 68.6%; in assay [4], 86.2%; in [5], 89.7%; in assay [6], 64%. Besides, the growth in assay [7] is 66.5%; in assay [8] it was 72.7%; in assay [9], 78.2%; in [10], 57.5%.

Regarding `CCCCCCCC/C=C/CCCCCCCC1=NC(C)(C)CN1CCO`, the growth in assay [1] is 58.5%; in assay [2], 60.9%; in assay [3] it was -44.8% (active); in assay [4] it was 59.5%; in [5] it was 24.4%; in assay [6], 59.5%. Also, the growth in [7] was 89.2%; in [8], -38.9% (active); in assay [9] it was -44.4% (active); in [10] it was -43.1% (active).
